Measured values: PubChem BioAssay (NCATS)
Values without a mark were called inactive. Results filed as inconclusive are left out. Where a call stands in place of a potency, no number is given. Calls of active or inactive are those of the source. The call rests on the fitted dose curve; in most records, active means well fitted curve in the direction sought with a large enough effect; inconclusive means small, poorly fitted or top-dose-only effect, or another doubt; inactive means no such curve, though single readings can be large; an effect the other way counts as inactive or inconclusive.

Legend:
[1] = Primary qHTS for inhibitors of La Crosse Virus (LACV) - induced cell death in SH-SY5Y cells (AID 1508616);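 further: top concentration of the series differs between compounds; higher means more rescue of cells from virus-induced death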
Outline: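 Luminescent ATP readout (ATPLite 1step, 5 min room temperature) measured rescue from LACV-induced death after 6 days of infection at 0.01 MOI; normalized to infected DMSO wells and uninfected DMSO wells.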

[2] = molecular target: Calcium and integrin-binding protein 1 (Homo sapiens) (UniProt Q99828); assay: Primary qHTS for Identification of Calcium Integrin Binding Protein 1 (CIB1) Competitor (AID 1508620);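 further: GST tagged CIB1 binding a fluorescein labelled alphaIIb integrin peptide tracer; top concentration of the series differs between compounds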
Outline: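 Fluorescence polarization competition: CIB1-GST (1 uM final) preincubated with compound 15 min at room temperature, then FITC-labeled alphaIIb peptide (100 nM final) added for another 15 min. Polarization read at Ex 480/Em 540.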

[3] = Primary qHTS for small molecule stabilizers of the endoplasmic reticulum resident proteome: Secreted ER Calcium Modulated Protein (SERCaMP) assay (AID 1508630)
Outline: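 GLuc-SERCaMP-expressing SH-SY5Y cells, pretreated 16 h with compound, are challenged with thapsigargin to empty ER calcium stores; after 4 h, coelenterazine is added directly to the medium and luminescence is imaged.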

[4] = molecular target: Single-stranded DNA cytosine deaminase (Homo sapiens) (UniProt Q9GZX7); assay: Validation qHTS assay for inhibitors of Activation Induced Cytidine Deaminase (AID): AID signal (AID 1347429)
Outline: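 AID and UDG were combined and compounds added at final up to 114 uM, then DJC20/DJC23 FRET substrate was added for 4 hr at room temperature. NaOH was then added for 30 min before fluorescence was read at 540/590 nm.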

[5] = molecular target: Calcium and integrin-binding protein 1 (Homo sapiens) (UniProt Q99828); assay: Validation qHTS for Identification of Calcium Integrin Binding protein 1 (CIB1) Competitor (AID 1508618)
Outline: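 Fluorescence polarization with 1 uM CIB1-GST and 100 nM FITC-alphaIIb peptide in HEPES pH 7.4, NaCl, 5 mM CaCl2, Tween20. Compounds at up to 114 uM final, preincubated with protein 15 min; read after 15 min more at RT.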

[6] = Counterscreen qHTS for small molecule stabilizers of the endoplasmic reticulum resident proteome: GLuc-NoTag assay (AID 1508627);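 further: SH-SY5Y cells given compound then 100 nM thapsigargin to empty ER calcium; series mostly up to about 76 µM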
Outline: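 SH-SY5Y cells stably expressing constitutively secreted GLuc (no SERCaMP tag) were pre-incubated 5 h, treated with compound for 19 h, then 100 nM thapsigargin for 4 h at 37C; medium GLuc read by coelenterazine luminescence.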

[7] = Confirmatory qHTS for small molecule stabilizers of the endoplasmic reticulum resident proteome: Secreted ER Calcium Modulated Protein (SERCaMP) assay (AID 1508628); further: nearly all actives have a fitted effect of over 40% in size; further: potency means the concentration at half of the fitted maximal effect
Outline: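 We seeded SH-SY5Y-GLuc-SERCaMP cells, added compounds (three concentrations in the primary run, eleven up to 76.6 uM in confirmation), incubated 16 h, depleted ER calcium with thapsigargin, and read luciferase 4 h later.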

[8] = Cell Viability qHTS for small molecule stabilizers of the endoplasmic reticulum resident proteome (AID 1508629); settings: cell viability counter-screen, 100 nM thapsigargin for final 4 h;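 further: human SH-SY5Y neuroblastoma cells carrying the GLuc-SERCaMP reporter; compound exposure about 46 h in total before the viability read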

Chain of Calcium and integrin-binding protein 1 (Homo sapiens) (Q99828 whole entry, looked up): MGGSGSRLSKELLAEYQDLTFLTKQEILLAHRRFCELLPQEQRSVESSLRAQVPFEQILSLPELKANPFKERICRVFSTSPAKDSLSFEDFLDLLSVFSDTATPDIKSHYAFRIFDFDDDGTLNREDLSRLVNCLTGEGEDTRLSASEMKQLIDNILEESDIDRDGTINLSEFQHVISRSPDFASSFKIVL
Chain of Single-stranded DNA cytosine deaminase (Homo sapiens) (Q9GZX7 whole entry, looked up): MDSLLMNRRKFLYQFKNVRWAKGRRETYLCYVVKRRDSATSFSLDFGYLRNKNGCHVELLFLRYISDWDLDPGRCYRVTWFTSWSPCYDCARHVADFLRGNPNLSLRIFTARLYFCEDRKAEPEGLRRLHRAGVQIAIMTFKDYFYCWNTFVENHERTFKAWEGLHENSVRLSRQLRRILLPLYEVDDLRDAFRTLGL

| Compound | Potency [1] | outcome [2] | Potency [3] | outcome [4] | outcome [5] | outcome [6] | Potency [7] | max response [8] |
| --- | --- | --- | --- | --- | --- | --- | --- | --- |
| Cc1cccc(N(C)C(=S)Oc2ccc3ccccc3c2)c1 | inactive | inactive | inactive |  |  |  |  |  |
| OCc1ccc(-c2nn(Cc3ccccc3)c3ccccc23)o1 | inactive | inactive | inactive | inactive | inactive |  |  |  |
| CC1CC2C3CCC4=CC(=O)C=C[C@]4(C)[C@@]3(F)[C@@H](O)C[C@]2(C)[C@@]1(O)C(=O)CO (some centres not stated) | inactive | inactive | inactive | inactive | inactive |  |  |  |
| CN1CCCC(n2nc(Cc3ccc(Cl)cc3)c3ccccc3c2=O)CC1 (configuration not stated) | inactive | inactive | inactive |  |  | inactive | 20 µM (active) |  |
| CC(C)(Sc1cc(C(C)(C)C)c(O)c(C(C)(C)C)c1)Sc1cc(C(C)(C)C)c(O)c(C(C)(C)C)c1 | inactive | inactive | inactive |  |  | inactive | inactive |  |
| CCN1CCCC1CNC(=O)c1cc(S(N)(=O)=O)ccc1OC (configuration not stated) | inactive | inactive | inactive | inactive | inactive |  |  |  |
| O[C@@H](CNC[C@H](O)[C@H]1CCc2cc(F)ccc2O1)[C@@H]1CCc2cc(F)ccc2O1 | inactive | inactive | inactive |  |  |  |  |  |
| CC1(C)[C@H](C(=O)O)N2C(=O)C[C@H]2S1(=O)=O | inactive | inactive |  |  |  |  |  |  |
| C[C@@H](NCCCc1cccc(C(F)(F)F)c1)c1cccc2ccccc12 | inactive | inactive | inactive |  |  |  |  |  |
| CCOc1cc(N)c(Cl)cc1C(=O)NCC1CN(Cc2ccc(F)cc2)CCO1 (configuration not stated) | inactive | inactive | inactive |  |  | inactive | inactive | -7.94% |
| COc1cc2ncnc(Nc3cccc(Cl)c3)c2cc1OC | inactive | inactive | inactive | inactive | inactive |  |  |  |
